The values below come from ChEMBL document CHEMBL3988442, “University of Dundee, Small-Polar-MMV Screening Library” (2021).

Among all 38,000 compounds or so, about 1,200 (3.2%) showed an effect of 50% or more. The median lay at about -58%. Many of the other results were omitted from the sample, so strong results are more common in it than they were.

The test system of this experiment is Plasmodium falciparum. Description: Calibr Malaria Delayed Death Assay SOP. The class given is functional, organism-based. Details: scale not given: in the data most compounds retested in dose-response had high values. To be noted: concentration 4.99e-06 (unit not given; other assays of the set use mol/L).
For `CN(C)CCOCC1CN(Cc2cccs2)Cc2ccnn2C1.O=C(O)C(F)(F)F.O=C(O)C(F)(F)F.O=C(O)C(F)(F)F` (centres undefined), the “Percent Effect” value is given as 62.34%.

With `CCN1CCC2(CC1)CN(C(=O)c1cccnc1)c1ccc(Cl)cc12.O=C(O)C(F)(F)F.O=C(O)C(F)(F)F`, the “Percent Effect” value is on record as 9.219%.

As to `N#Cc1csc(CNCCOc2ccccc2)c1`, the “Percent Effect” value is -47.61%.

On to `COCC(O)CN1CCC(=O)N(CC(=O)C(C)(C)C)Cc2ccccc21` (centres undefined), for which the “Percent Effect” value is 3.723%.

For `CN(Cc1ccccc1)c1ncccc1CNC1CCSCC1`, the “Percent Effect” value is reported as 25.77%.

`Cc1cc(CN2CCC(c3nccn3C(C)C)CC2)ccc1F`: the “Percent Effect” value is on record as 18.24%.

Turning to `O=C(O)C(F)(F)F.O=S(=O)(c1cccs1)N1Cc2nc(CN3CCCCC3)oc2C1`, the “Percent Effect” value amounted to -52.21%.

With `Fc1ccc(CNC2CCN(CCc3ccncc3)CC2)cc1F`, the “Percent Effect” value is recorded as 89.24%.

With `CN(C(=O)Nc1nncs1)C1CCN(c2ccccc2Cl)C1=O` (centres undefined), the “Percent Effect” value was -21.66%.

Consider `O=C(CO)N1C[C@H]2CN(Cc3cccc(F)c3)C(=O)[C@H]2C1`, for which the “Percent Effect” value is on record as -121.2%.

Regarding `COc1ccc(CN(CCC#N)CCN2CCOCC2)cc1OC`, the “Percent Effect” value is reported as -48.91%.

As for `CN(C)Cc1nnc2n1CCN(Cc1ccccn1)CC2`, the “Percent Effect” value is -1.592%.

As to `COc1ccc(C(C)NCc2ccc(OC)c(OC)c2OC)cc1F.Cl` (centres undefined), the “Percent Effect” value is on record as 34.25%.

Consider `Cc1cc(CN2CCC(CNS(=O)(=O)c3ccc(Br)s3)CC2)c(C)o1`, for which the “Percent Effect” value was 91.4%.

Turning to `Cc1ccc(CN(Cc2[nH]cnc2C)C2CC(C)(C)NC(C)(C)C2)o1.O=C(O)CC(O)(CC(=O)O)C(=O)O`, the “Percent Effect” value was -80.85%.

As for `O=C(Nc1cn[nH]c1)N1CCN(CCSc2ccccc2)CC1`, the “Percent Effect” value is given as -6.157%.

For `CC(=O)N(c1ccc(F)cc1)c1nc(CN2CCCC2C(C)C)cs1` (centres undefined), the “Percent Effect” value is listed as 89.73%.

Regarding `CCc1nc(NCC2CCCN(C(=O)C3CC3)C2)c2cnn(C)c2n1` (centres undefined), the “Percent Effect” value is -178%.

For the molecule `CN1CCCCCC1C(=O)N1CCN(c2ccccc2C#N)CC1` (centres undefined), the “Percent Effect” value was found to be 59.17%.

Turning to `Cn1cc(CN2C[C@H]3CCC[C@@]3(COc3ccccn3)C2)cn1.O=C(O)C(F)(F)F.O=C(O)C(F)(F)F`, the “Percent Effect” value came out at 64.46%.

For `COCCNC(=O)NCc1ccc(OC(C)C)c(F)c1`, the “Percent Effect” value is -81.14%.

Turning to `CC(C(=O)Nc1cccc(Cl)c1)N1CCN(Cc2ncc[nH]2)CC1` (centres undefined), the “Percent Effect” value is given as 12.72%.

Consider `Cc1ccc(NC(=O)N2CC[C@@H](O)C2)c(-c2nc(C3CC3)no2)c1`, for which the “Percent Effect” value is given as -83.22%.

As for `Cc1ccc(C(=O)Nc2nnc(C3CC3)s2)c(-n2cnnn2)c1C`, the “Percent Effect” value was determined as -130.7%.

`CS(=O)(=O)NC1CCN(CCc2ccccc2)CC1`: the “Percent Effect” value is on record as -29.4%.

`CC(NC(=O)NCCCN1CCCC1=O)c1ccc(Cl)s1` (centres undefined): the “Percent Effect” value is recorded as -33.34%.

As to `COc1cc(NC(=O)NCC2CCCO2)cc(OC)c1` (centres undefined), the “Percent Effect” value is -111.7%.

For the molecule `CO[C@H]1CCN(c2ncccn2)[C@H]1Cc1ccccc1`, the “Percent Effect” value is recorded as -101.2%.

`CO[C@@H]1CC[C@H]2[C@H]1OCCN2Cc1ccccn1.O=C(O)C(F)(F)F.O=C(O)C(F)(F)F`: the “Percent Effect” value is -69.16%.

Turning to `c1ncn(CC2CCCN(Cc3noc(C4CC4)n3)C2)n1` (centres undefined), the “Percent Effect” value is on record as -140.8%.

Take `O=C(COCC1CC1)Nc1ncccc1I`: the “Percent Effect” value was -99.18%.

Consider `Cc1cc(C)cc(CN2C[C@@H]3OCCN(CC(=O)N(C)C)[C@@H]3C2)c1.O=C(O)C(F)(F)F`, for which the “Percent Effect” value is given as -102.5%.

As to `CCOCC(O)CN1CCN(C(=O)Cc2ccccc2Cl)CC1` (centres undefined), the “Percent Effect” value is -127.6%.

Turning to `O=C(O)C(F)(F)F.O=C(O)C(F)(F)F.O=C(O)CN1CCC(F)(F)C2(CCN(c3ccccn3)C2)C1` (centres undefined), the “Percent Effect” value is on record as -82.81%.

Regarding `CCN(CC)Cc1cc(=O)n2c(n1)CN(C(=O)c1ccnnc1)CCC2.O=C(O)C(F)(F)F`, the “Percent Effect” value was -110.9%.

As for `O=C(NCC(O)COc1ccc(C(F)(F)F)cc1)Nc1nncs1` (centres undefined), the “Percent Effect” value was -99.86%.

As to `CCc1[nH]c2c(CNc3nc(C)cc(NC)n3)cc(C)cc2c1C`, the “Percent Effect” value is 88.9%.

Consider `Cn1cc(-c2ncnc3c2CCN(C(=O)c2cnccn2)CC3)cn1`, for which the “Percent Effect” value amounted to -80.91%.

For `COc1ccccc1C(=O)N1CCCC1c1ncc2c(n1)CCNC2.Cl` (centres undefined), the “Percent Effect” value is listed as -133.7%.

On to `Clc1ccc(C2(NCc3noc(C4CC4)n3)CCCC2)cc1`, for which the “Percent Effect” value is 66.68%.

Regarding `COC(=O)CNCC1(O)CCCN(Cc2cccc(F)c2F)C1=O` (centres undefined), the “Percent Effect” value came out at -57.14%.

As to `NC(=O)CCNC(=O)C1(N2CCCCC2)Cc2ccccc2C1`, the “Percent Effect” value was -32.27%.

For `OC1COCCN(Cc2cc(-c3ccccc3OC(F)(F)F)no2)C1` (centres undefined), the “Percent Effect” value is given as -13.03%.

In the case of `COc1ccccc1C(C)(C)NCc1ccc(C)o1`, the “Percent Effect” value turned out to be 77.27%.

On to `Cc1noc(C)c1CS(=O)(=O)CC(=O)N1CCc2sccc2C1`, for which the “Percent Effect” value is given as -29.06%.

Consider `Cc1ccc(CNCC2CCCN2c2cccnn2)s1` (centres undefined), for which the “Percent Effect” value is given as 44%.

Consider `CCNc1ncc2c(n1)CN(c1ccc(C)c(C)c1)C2=O`, for which the “Percent Effect” value is listed as -153.3%.

Turning to `Cn1cc(CN2C[C@H]3CCC[C@@H](CNc4ncccn4)[C@H]3C2)cn1.O=C(O)C(F)(F)F`, the “Percent Effect” value is -87.54%.

Consider `Cc1cccc(CN2CCC(c3nnsc3S(C)(=O)=O)CC2)c1`, for which the “Percent Effect” value worked out at -50.13%.
